From PubChem BioAssay (EPA / NIEHS) come the findings set out here.

Calls of active or inactive are those of the source. The calls were made as follows: active = hit-call score of the fitted dose curve at least 0.9, where 1 is the maximum; inactive = score below 0.9.

Hepatocyte nuclear factor 3-beta (Homo sapiens), sequence (Q9Y261 whole entry, looked up): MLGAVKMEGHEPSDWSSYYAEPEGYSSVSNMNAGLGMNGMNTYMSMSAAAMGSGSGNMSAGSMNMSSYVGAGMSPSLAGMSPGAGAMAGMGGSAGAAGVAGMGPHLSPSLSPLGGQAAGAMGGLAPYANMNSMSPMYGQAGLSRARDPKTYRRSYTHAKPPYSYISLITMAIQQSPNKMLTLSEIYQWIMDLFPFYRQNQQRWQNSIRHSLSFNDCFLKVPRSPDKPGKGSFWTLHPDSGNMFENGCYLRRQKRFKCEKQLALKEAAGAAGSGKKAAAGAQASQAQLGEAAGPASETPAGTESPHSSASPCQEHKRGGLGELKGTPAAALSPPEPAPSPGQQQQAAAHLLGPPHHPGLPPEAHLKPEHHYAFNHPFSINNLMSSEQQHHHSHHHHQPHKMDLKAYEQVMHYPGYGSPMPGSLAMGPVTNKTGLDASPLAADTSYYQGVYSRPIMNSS

For the assay, the target named is Hepatocyte nuclear factor 3-beta (Homo sapiens) (UniProt Q9Y261). In words: ATG_FoxA2_CIS: Attagene CIS-FACTORIAL HepG2 Assay for human Forkhead box A2 (FOXA2) (AID 2282942). The following applies: HepG2 cis-reporter transcription factor activity, 24 h; actives raise or lower the signal. As for the experimental part:
ATG_CIS is a cell-based, multiplexed-readout assay that uses HepG2, a human liver cell line, with measurements taken at 24 hours after chemical dosing in a 24-well plate.ATG_FoxA2_CIS is one of 52 assay component(s) measured or calculated from the ATG_CIS assay. It is designed to make measurements of mRNA induction, a form of inducible reporter, as detected with fluorescence intensity signals by Reverse transcription polymerase chain reaction (RT-PCR) and Capillary electrophoresis technology.Data from the assay component ATG_FoxA2_CIS was analyzed into 1 assay endpoint. This assay endpoint, ATG_FoxA2_CIS, was analyzed with bidirectional fitting relative to DMSO as the negative control and baseline of activity. Using a type of inducible reporter, measures of mRNA for gain or loss-of-signal activity can be used to understand the reporter gene at the transcription factor-level as they relate to the gene FOXA2. Furthermore, this assay endpoint can be referred to as a primary readout, because this assay has produced multiple assay endpoints where this one serves a reporter gene function. To generalize the intended target to other relatable targets, this assay endpoint is annotated to the dna binding intended target family, where the subfamily is forkhead box protein.
Human liver HepG2 cells are transiently transfected with multiple reporter transcription units (MRTUs) in 6-well plates using FuGene 6 reagent (Roche; 3 ml FuGene/1 mg DNA). The MRTU constructs are regulated by a cis-regulating element (promoter). […] A major difference between the CIS and TRANS system is that in CIS activities of endogenous TFs are measured, whereas the TRANS assay evaluates changes in activities of exogenous, chimeric NR-Gal4 proteins. […] At the end of 24 hour incubation, total RNA was isolated using TriZol reagent (Invitrogen). The isolated RNA is then reverse-transcribed using oligo(dT) primer and Mo-MLV reverse transcriptase (Invitrogen) with DNAse I (Ambion) treatment for 30 min. The one-tenth of the produced cDNA was amplified by PCR using Taq DNA polymerase (Invitrogen) and two reporter sequence-specific primers. The PCR products were fluorescently labeled by primer extension with 6-arboxyfluorescein (6-FAM) 5'-labeled reporter sequence-specific primer (2 min at 95 C, 20 s at 68 C and 10 min at 72 C) and these products were digested with 5U of HpaI (New England Biolabs) for 2h at 37 C. The fragments were purified using Qiaquick PCR columns (Qiagen), analyzed on an ABI 3130xL genetic analyzer (Applied Biosystems) with peak positions identified by using a set of X-rhodamine (ROX)-labeled MapMarker1000 molecular weight standards (BioVentures). The raw capillary electrophoresis data was processed using Attagraph software (Attagene).
For the compound `OCC(F)(F)C(F)(F)C(F)(F)C(F)(F)C(F)(F)C(F)F`, the compound was called inactive.

As to `O=C(O)C=C(C(F)(F)F)C(F)(F)F`, the result was inactive.

Take `OCC(F)(F)C(F)(F)C(F)(F)C(F)F`: the outcome was inactive.

As to `FC(F)(F)C(F)(F)C(F)(F)C(F)(F)C(F)(F)C(F)(F)C(F)(F)C(F)(F)F`, the compound was called inactive.

Turning to `O=C(CC(=O)C(F)(F)C(F)(F)F)C(F)(F)F`, the compound was called inactive.

As for `CN(C)Cc1ccccc1O`, the compound was called inactive.

For `O=P(O)(O)OCCC(F)(F)C(F)(F)C(F)(F)C(F)(F)C(F)(F)C(F)(F)F`, the compound was classed as inactive.

Consider `CCc1c(Br)c(Br)c(Br)c(Br)c1Br`, for which the compound was called inactive.

As for `CCCCCCOC(=O)c1ccccc1O`, the compound was called inactive.

On to `O=C(O)C(F)(F)C(F)(F)OC(F)(F)F`, for which the compound was called inactive.

Regarding `CCO[Si](CCC(F)(F)C(F)(F)C(F)(F)C(F)(F)C(F)(F)C(F)(F)F)(OCC)OCC`, the call was inactive.

Regarding `CCC(=O)OCCc1ccccc1`, the compound was classed as inactive.

On to `C=C(C)C(=O)OCCC(F)(F)C(F)(F)C(F)(F)C(F)(F)C(F)(C(F)(F)F)C(F)(F)F`, for which the compound was classed as inactive.

In the case of `CC(C)OC(=O)c1ccccc1C(=O)OC(C)C`, the compound was classed as inactive.

For `O=C(OCCOCCOCCOC(=O)c1ccccc1)c1ccccc1`, the call was inactive.

Regarding `Nc1ccc(S(=O)(=O)Nc2nccs2)cc1`, the result was inactive.

Take `FC1CC(F)(F)C(F)(F)C1(F)F` (stereo not given): the compound was called inactive.

For `FC(F)(F)C(F)(F)C(F)(F)C(F)(F)C(F)(F)C(F)(F)CCS`, the compound was classed as inactive.

Take `FC(F)(Br)C(F)(F)C(F)(F)C(F)(F)C(F)(F)C(F)(F)Br`: the outcome was inactive.

Consider `CC(C)(C)C(=O)CC(=O)C(F)(F)C(F)(F)C(F)(F)F`, for which the call was inactive.

With `CC(C)(C)c1ccc(OC2CCCCC2O)cc1` (stereo not given), the compound was called inactive.

`CCCCCCCCC(F)(F)C(F)(F)C(F)(F)C(F)(F)C(F)(F)C(F)(F)F`: the outcome was inactive.

For `Nc1ccc([N+](=O)[O-])cc1O`, the outcome was inactive.

As for `CC/C=C\CCOC(=O)c1ccccc1`, the result was inactive.

For `O=C(O)C(F)(F)C(F)(F)C(F)(F)C(F)(F)C(F)(F)C(F)(F)C(F)(F)C(F)(F)C(F)(F)C(F)(F)C(F)(F)C(F)(F)F`, the outcome was inactive.

Regarding `C(=C(c1ccccc1)c1ccccc1)c1ccccc1`, the call was inactive.

For the compound `C=CC(=O)OCC(F)(F)C(F)(F)C(F)(F)C(F)(F)C(F)(F)C(F)(F)C(F)(F)F`, the compound was called inactive.

In the case of `CCCCCCOC(=O)c1ccccc1`, the call was inactive.

For `FC(F)(F)C(F)(F)C(F)(F)C(F)(F)CCI`, the result was inactive.

With `FC(F)(F)C(F)(F)C(F)(F)C(F)(F)C(F)(F)C(F)(F)C(F)(F)Br`, the result was inactive.

`C=C(C)C(=O)OCC(F)(F)C(F)(F)C(F)(F)C(F)(F)C(F)(F)C(F)(F)C(F)(F)F`: the compound was classed as inactive.

For `FC(F)(F)C(F)(F)C(F)(F)N(C(F)(F)C(F)(F)C(F)(F)F)C(F)(F)C(F)(F)C(F)(F)F`, the compound was classed as inactive.

As for `CC(C)c1ccccc1N`, the compound was classed as inactive.

Turning to `CC(C)=CCCC(C)CCOC(=O)C(C)C` (stereo not given), the outcome was inactive.

Consider `CCc1ccc(C(c2ccc(CC)cc2)C(Cl)Cl)cc1`, for which the call was inactive.

In the case of `OCCCC(F)(F)C(F)(F)C(F)(F)C(F)(F)C(F)(F)C(F)(F)C(F)(F)F`, the compound was classed as inactive.

As for `O=C(O)C(F)(F)C(F)(F)C(F)(F)C(F)(F)C(F)(F)C(F)(F)C(F)(F)C(F)(F)Cl`, the call was inactive.

For the compound `CCCCCCS`, the call was inactive.

On to `O=S(=O)(O)c1ccc2ccccc2c1`, for which the result was inactive.

On to `COC(=O)C1CCC(C(=O)OC)CC1` (stereo not given), for which the result was inactive.
